KB-3-1 cytotox: kills parental KB-3-1 adenocarcinoma cells; KB-3-1 viability, CellTiter-Glo ATP luminescence, 72 h; Potency, µM (series often up to 46.1 µM), hits mostly cytotoxic; 400,000 compounds, 1.4% hits; note: potency is the fitted concentration of half-maximal effect; % is set by controls: 0 for no effect and ±100 for the full control effect; nearly all actives have a fitted effect of over 60% in size
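Cytotoxicity in the drug-sensitive parental line KB-3-1 was scored as loss of CellTiter-Glo luminescence following 72 h incubation with compound. Values come from curve fitting of normalized concentration-response data.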
MCF10A rereplic: inducers of DNA re-replication in MCF 10A breast cells; MCF 10A DNA re-replication, Hoechst nuclear intensity, 48 h; Potency, µM (highest dose often 46.1 µM), for inactives: at the highest dose activity, positive = re-replication, hits mostly activators; 350,000 compounds, 2.9% hits; AID 624296; note: potency is the fitted concentration of half-maximal effect; % of control where 0% means no effect; nearly all actives have a fitted effect of over 50% in size
IL-1B inflam inh: inflammasome signaling inhibition, IL-1 beta readout; THP-1 LPS/ATP IL-1B secretion, AlphaLISA, 16 h; stronger effect = lower value; activity change, % at 57.5 µM; 360,000 compounds, 4.7% hits; AID 743279; in the data active = activity change below about -50%; inconclusive = mostly about -30% to -49%; note: % is set by controls: 0 for no effect and ±100 for the full control effect
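THP-1 cells pretreated 1 hr with compounds (up to 57.5 uM final), then stimulated with LPS (250 ng/mL final) plus ATP (1.25 mM final); secreted IL-1B measured by AlphaLISA after 16 hr, decreased signal indicating inhibition.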
SW480 rereplic: DNA re-replication induction in SW480 cells. SW480 DNA re-replication, Hoechst DNA content imaging, 48 h. Potency, µM (series often up to 46.1 µM), for inactives: at the highest dose re-replication activation, actives largely listed as activators. 340,000 compounds, 1.8% hits. AID 624297; note: potency is the fitted concentration of half-maximal effect; % of control where 0% means no effect; nearly all actives have a fitted effect of over 55% in size
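Cells (250 per well) received 23 nL compound or DMSO by pin tool and were kept 48 hr at 37 C, 5% CO2. Nuclei were then stained with Hoechst for 40 min and scanned for DNA content.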
KB-V1 cytotox: kills drug-selected multidrug resistant KB-V1 cells; KB-V1 MDR cells viability, CellTiter-Glo, 72 h; 400,000 compounds, 3.4% hits; Potency, µM (titrated, usually from 46.1 µM), hits mostly cytotoxic; note: potency is the fitted concentration of half-maximal effect; % is set by controls: 0 for no effect and ±100 for the full control effect; nearly all actives have a fitted effect of over 60% in size
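In this primary screen, KB-V1 cells overexpressing P-gp are incubated with library compounds (lowest to highest concentration) for 72 h at 37 degrees C before a luminescent ATP viability read.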
* hit, by the source's call; i = inactive; ? = inconclusive; . = not tested or not shown; ! = not confirmed by another sample; [ ] = another dose, or the depositor's remark. A selection: hits, their analogues and other compounds. The true share with any hit is near 9.9%. Unless noted, calls come from the whole dose curve; as a rule, active = well fitted curve in the direction sought with a large enough effect; inconclusive = small, poorly fitted or top-dose-only effect, or another doubt; inactive = no such curve, though single readings can be large; an effect the other way counts as inactive or inconclusive.

SMILES | KB-3-1 cytotox | MCF10A rereplic | IL-1B inflam inh | SW480 rereplic | KB-V1 cytotox
CCOC(=O)N1CCN(C(=O)c2ccc(S(=O)(=O)Nc3ccc(C)cc3)cc2)CC1 | 7.3µM* | -3% | 37 | -3% | 10µM*
COc1ccc(-c2cc([C@H]3[C@H]4C=CC[C@@H](C)[C@@H]4C(=O)N3Cc3ccccc3)ccc2F)cc1 | 16µM* | ? | 10 | -8%[9.22 µM] | ?
Cc1cccc(C(=O)N2CCNC(=O)C2CC(=O)Nc2cccc(Cl)c2)c1 (centres undefined) | i | 1% | ? | ? | ?
CCC1Sc2ccc(S(=O)(=O)CCC(=O)Nc3ccc(OC(F)(F)F)cc3)cc2NC1=O (centres undefined) | i | -3% | 6 | -15% | i
COc1ccc(C(OCC(O)CNCCc2ccc(S(N)(=O)=O)cc2)c2ccc(OC)cc2)cc1 (centres undefined) | i | 3% | -68* | 29% | ?
O=C(Oc1c(-c2ccccc2)c(=O)n2c3c(cccc13)CC2)c1ccccc1 | ? | ? | ? | -3% | ?
CCOc1ccc(C(=O)NCC(=O)NCCSc2ccc(Br)cc2)cc1OCC | i | 2% | ? | -6% | 3.7µM*
CC(=O)NCCCC(=O)NN1C(=S)N(Cc2ccccc2)C(=O)C1CC(=O)Nc1cccc(C)c1 (centres undefined) | i | -5% | 21 | -4% | i
CC(=O)c1ccc(Nc2nc(C(N)C(C)C)cs2)cc1 (centres undefined) | i | . | ? | . | i
COc1cccc(C(=O)Nc2c(C(=O)c3ccc(F)cc3)oc3ccccc23)c1 | i | . | . | . | i
Cn1nc(-c2ccc(NCCO)c([N+](=O)[O-])c2)c2ccccc2c1=O | ? | -16% | -12 | 4% | i
Cc1ccc(C(=O)/C=C/c2ccc(Br)cc2)o1 | i | 7.3µM* | -57* | 18µM* | i
COc1ccc(OC)c(NC(=O)c2ccc(CSc3nnc(C)s3)cc2)c1 | i | -10% | -60* | -7% | i
CCN1C(=O)[C@H]2[C@H]3CN=C(SCc4ccc(C)cc4)N3[C@@](C)(C(=O)OC)[C@H]2C1=O | i | -11% | 2 | -1% | i
Cn1c(=NC(=O)c2ccco2)sc2ccccc21 | ? | 0% | -2 | -2% | 16µM*
N=C1/C(=C\c2ccc(-c3cccc(C(=O)O)c3)o2)C(=O)N=C2SC=C(c3ccccc3)N12 | i | 3.3µM* | 0 | 8.2µM* | i
CCOC(=O)C1=Nc2ccccc2C1=[N+]=[N-] | ? | 2.6µM* | -71* | ? | 2.6µM*
O=C(NNc1nc(-c2ccc(Cl)cc2)cs1)c1ccco1 | ? | ? | -27 | ? | 21µM*
CC(C)(CN1CCCC1)NS(=O)(=O)c1ccc(Cl)cc1 | i | 19% | -16 | -8% | i
COc1ccc(N(CC(=O)N/N=C/c2ccccc2OC)S(=O)(=O)c2ccccc2)cc1 | i | 11% | 4 | ? | i
CCCCNCC#CCOc1cc(C)ccc1C(C)C | i | 2% | -70* | -1% | i
COc1cccc(N2CCN(c3ncnc4c3[nH]c3ccc(F)cc34)CC2C)c1 (centres undefined) | ? | ? | -112* | ? | ?
CCC(C)NC(=O)Nc1ccc(Br)cc1 (centres undefined) | i | 1% | -3 | -8% | i
c1ccc(CC2CCN(C3=Nc4cccc5cccc3c45)CC2)cc1 | i | 9.2µM* | -30 | ? | ?
CCOC(=O)c1c(N)c2cc([N+](=O)[O-])ccc2n1C | i | -1% | -18 | 8% | ?
COC(=O)C1=C(C)NC(=O)NC1c1ccc(OC)c(OC)c1 (centres undefined) | i | . | -1 | . | ?
CC1(C)CNC(=O)c2sc(NC(=O)c3ccccc3Cl)nc2C1 | i | 0% | -25 | -7% | i
O=C(Nc1ccc(Cl)cc1)c1cc2c(cc1O)[nH]c1ccccc12 | ? | 4.6µM* | -95* | 2% | ?
CC(Cc1ccc(O)c(O)c1)C(C)Cc1ccc(O)c(O)c1 (centres undefined) | i | ? | -75* | 0.37µM*! | i
